The results in this text go back to PubChem BioAssay.

The source made the active and inactive calls.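 Rule for the calls, unless noted: active = NADPH fluorescence slope more negative than the mean of all samples by about 3 SD, 99.7% confidence; inactive = the rest.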

As a reminder, the inhibition is the drop in the measured response relative to a control, in per cent.

Experiment [1] is described as follows: inhibitors of TNFa-induced NFkB p65 translocation, primary screen, imaging, HUVEC, MLSMR starter and 10KST1 sets (AID 438;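 active = inhibition above 20% together with a positive visual image hit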;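 note: compound added about 3h40 before a 20 min TNFalpha stimulation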;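 for inhibition: signal is the nuclear over cytoplasmic p65 intensity ratio per well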). The conditions noted are these: HUVEC TNFa-induced p65 nuclear translocation; cell count: measured here: nuclei count (cytotoxicity indicator), at 2.08 µM; inhibition: at 2 µM, stronger effect = higher value, 0% TNFa-plus-vehicle, 100% no-TNFa wells.

Experiment [2] in a line: reduction of polyQ htt aggregates in cells – imaging, exon1htt(103Q)mCFP cells, high-content imaging, primary screen (AID 483;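 active = visual image review flags a hit and inhibition of aggregation exceeds 20%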;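 note: compound exposure lasted 3 days before fixation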;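 for nuclei count: percent of the per-plate median nuclei count of sample wells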). To be noted: exon1htt(103Q)mCFP cell line, aggregate imaging, at 2 µM; inhibition of aggregation: stronger effect = higher value; nuclei count: measured here: cell count, toxicity.
Experiment [3] is described as follows: endothelial E-selectin expression blockers – imaging, HUVEC, immunofluorescence, MLSMR starter and 10KST1 sets, primary screen (AID 487;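 active = visually confirmed hit in the image check and inhibition above 20%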;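 for inhibition: signal is fraction of cell area covered by stained E-selectin grains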;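 for nuclei count: 100% = median nuclei count of all wells on the same plate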). To be noted: HUVEC TNFalpha-induced E-selectin immunofluorescence imaging, at 2 µM; inhibition: stronger effect = higher value; nuclei count: measured here: cell number, toxicity.
A short description of experiment [4]: Primary imaging screen for DUSP6 inhibitors that restore phospho-Erk in transfected HeLa cells, chemical complementation (AID 609;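 active = compounds giving at least 50% inhibition in the cell-based MKP-3 phosphatase rescue imaging test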;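 for inhibition: phospho-Erk level distribution per well compared with pooled transfected vehicle control wells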). To be noted: HeLa MKP-3 transfected, phospho-Erk imaging KS statistic, at 10 µM, cells stimulated with TPA for 15 min.
For experiment [5], the target named is Dual specificity protein phosphatase 6 (Homo sapiens) (UniProt Q16828). Described as above. To be noted: HeLa MKP-3 transfected, phospho-Erk imaging KS statistic; at 10 µM; stronger effect = higher value; cells stimulated with TPA for 15 min.
Chain of Dual specificity protein phosphatase 6 (Homo sapiens) (Q16828 whole entry, looked up): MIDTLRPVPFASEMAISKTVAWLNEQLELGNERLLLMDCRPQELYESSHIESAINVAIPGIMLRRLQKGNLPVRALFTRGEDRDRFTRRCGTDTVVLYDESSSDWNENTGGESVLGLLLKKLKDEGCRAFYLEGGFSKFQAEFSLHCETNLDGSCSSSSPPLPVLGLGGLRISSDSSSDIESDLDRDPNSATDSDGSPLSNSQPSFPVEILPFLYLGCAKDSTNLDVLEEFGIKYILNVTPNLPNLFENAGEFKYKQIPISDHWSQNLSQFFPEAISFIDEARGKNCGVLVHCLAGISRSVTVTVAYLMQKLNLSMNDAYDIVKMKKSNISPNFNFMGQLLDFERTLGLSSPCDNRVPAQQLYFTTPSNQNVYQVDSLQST
Experiment [6] deals with Voltage-gated potassium channel subunit beta-2 (Rattus norvegicus) (UniProt P62483). Nature of the experiment: inhibitors of rat Kvbeta2 reductase activity – biochemical, NADPH fluorescence, primary screen (AID 622;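 active = fluorescence slope higher than the sample average by over 3 SD, cut at about -0.22 in these data, passing the limit was not always enough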;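 note: slope of raw intensity against log time taken from 70 to 1610 s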). The conditions noted are these: recombinant KvBeta, 4-cyanobenzaldehyde reduction, at 10 µM, stronger effect = higher value.
Chain of Voltage-gated potassium channel subunit beta-2 (Rattus norvegicus) (P62483 whole entry, looked up): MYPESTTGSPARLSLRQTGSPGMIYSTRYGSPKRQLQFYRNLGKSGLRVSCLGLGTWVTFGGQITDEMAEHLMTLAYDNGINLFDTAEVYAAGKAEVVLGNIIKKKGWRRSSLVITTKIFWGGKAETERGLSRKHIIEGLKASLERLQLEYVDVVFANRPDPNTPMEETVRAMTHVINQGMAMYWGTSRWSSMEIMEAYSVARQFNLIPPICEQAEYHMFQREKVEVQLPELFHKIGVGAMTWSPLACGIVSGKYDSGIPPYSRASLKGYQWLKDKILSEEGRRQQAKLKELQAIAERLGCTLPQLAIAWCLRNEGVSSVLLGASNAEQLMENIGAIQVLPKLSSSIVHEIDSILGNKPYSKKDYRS
Experiment [7] has the same target. Nature of the experiment: enhancers of rat Kvbeta2 NADPH turnover – biochemical, NADPH fluorescence, primary screen (AID 623).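 Note: fluorescence intensity change per second fitted from 20 to 320 s.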 The conditions noted are these: Recombinant KvBeta, NADPH fluorescence decrease slope, 10 min; at 10 µM; stronger effect = lower value.
Experiment [8] deals with Muscarinic acetylcholine receptor M4 (Homo sapiens) (UniProt P08173). Description: M4-linked GIRK flux change, two-sided – cell-based, HEK293 M4/GIRK, thallium flux, BTC-AM, M4 allosteric agonist project, primary screen (AID 625;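 active = fluorescence slope after compound addition differing from the mean of all tested samples at 99.7% confidence, mostly higher but some lower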;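 note: thallium influx through GIRK channels coupled to M4 in HEK293 cells with BTC-AM dye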). The conditions noted are these: at 10 µM, actives lie on both sides.
Chain of Muscarinic acetylcholine receptor M4 (Homo sapiens) (P08173 whole entry, looked up): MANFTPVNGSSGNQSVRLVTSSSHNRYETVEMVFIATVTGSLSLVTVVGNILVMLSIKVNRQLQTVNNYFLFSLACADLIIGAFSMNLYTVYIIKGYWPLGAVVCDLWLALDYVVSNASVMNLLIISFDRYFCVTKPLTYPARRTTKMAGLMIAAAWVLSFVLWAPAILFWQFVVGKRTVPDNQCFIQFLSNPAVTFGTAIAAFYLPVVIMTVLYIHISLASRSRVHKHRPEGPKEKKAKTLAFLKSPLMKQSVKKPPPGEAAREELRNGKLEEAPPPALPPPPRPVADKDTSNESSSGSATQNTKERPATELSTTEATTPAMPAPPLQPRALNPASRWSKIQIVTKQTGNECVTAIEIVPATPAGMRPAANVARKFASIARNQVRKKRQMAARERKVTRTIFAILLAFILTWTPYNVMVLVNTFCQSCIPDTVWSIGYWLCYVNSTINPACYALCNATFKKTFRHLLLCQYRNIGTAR
Experiment [9] is described as follows: inhibitors of larval lipid processing in zebrafish, primary screen, whole organism, PED6 fluorescence, gall bladder and intestine (AID 686;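 active = a full or partial loss of lipid-probe fluorescence in the fish gall bladder, intestine or both, judged by eye; inactive = no fluorescence loss, or compound toxic to the fish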;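 note: larvae 5 to 7 days old with five fish per well; signal comes from phospholipase A2 cleavage of quenched PED6 carried via bile; overnight exposure to compound and PED6 before scoring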). To be noted: Zebrafish larvae PED6 lipid processing, fluorescence scoring; screened at 20 µM (by protocol).
Experiment [10] in a line: loss of swimming-algae plug formation – whole organism, Chlamydomonas reinhardtii, WT vs cilia-less mutant, absorbance, 96-well, primary screen (AID 463189;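 active = inhibition at or above 50% relative to wild type and mutant plate controls; inactive = inhibition below 50%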;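 note: 0% = wild type cc124 cells in DMSO and 100% = ciliumless bld1 mutant cells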). The conditions noted are these: Chlamydomonas reinhardtii gravitaxis, OD600 absorbance, 2 days; at 10 µM; stronger effect = higher value.
Experiment [11] in a line: blockers of RIG-like receptor reporter activation – cell-based, Sendai virus stimulus, luciferase, 10K MLSCN set, TLR/RLR signaling modifier project, primary screen (AID 602276;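 active = inhibition at or above 50% at 10 µM; inactive = inhibition below 50%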;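 note: firefly luciferase from ISG56 promoter only with Renilla not read in this screen; 0% = Sendai virus plus DMSO and 100% = medium plus DMSO without virus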). To be noted: HEK293 RL24 IRF3 luciferase reporter, at 10 µM, stronger effect = higher value. For orientation: In a reporter assay the amount or activity of a reporter protein is the signal.
Experiment [12] can be described thus: TLR3 IRF3 reporter activation blockers – cell-based, poly I:C stimulus, luciferase, 10K MLSCN set, primary screen (AID 602277;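 active = inhibition of the reporter signal at or above 50%; inactive = inhibition below 50%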). To be noted: HEK293-TLR3 RL24 IRF3 luciferase reporter, at 10 µM, stronger effect = higher value.
[13] abbreviates: measured here: cell density z-score.
The mark [14] stands for this setting: measured here: nuclear c-Myc green intensity z-score.
[15] abbreviates: measured here: nuclear pErk red intensity z-score, stronger effect = higher value.

For the molecule `COc1cc(NC(=O)NC(C)(C(F)(F)F)C(F)(F)F)cc(OC)c1OC`, in experiment [1], the cell count was determined as 664. For the same molecule, the inhibition in [1] is -5.8% (inactive); in experiment [3] it was -50% (inactive); in experiment [5] it was -1.98% (inactive); in experiment [10], 14.3% (inactive); in experiment [11], 10.8% (inactive); in experiment [12], 13.7% (inactive). Moreover, the inhibition of aggregation in experiment [2] is -0.5% (inactive). Besides, the nuclei count turned out to be 83% in experiment [2] and 140% in experiment [3]. In addition, the figures for the z-score in experiment [4] (setting [13]), in [4] (setting [14]) and in experiment [4] (setting [15]) were 0.222, -0.586 and 1.46, respectively. For the same molecule, the results for the fluorescence slope in experiment [6] and in experiment [8] were -0.48 (inactive) and 0.00489 (inactive), respectively. For the same molecule, the NADPH fluorescence slope in experiment [7] is -6.8e-05 (inactive). Moreover, in experiment [9], the outcome was inactive.

`Cc1nc2ccccc2cc1O`: the cell count in experiment [1] was determined as 395. Further, the inhibition in [1] was -0.5% (inactive); in experiment [3], -67% (inactive); in [5] it was 1.42% (inactive); in experiment [10], 53.3% (active); in experiment [11], 17.5% (inactive); in [12] it was 27.8% (inactive). Besides, in experiment [2], the inhibition of aggregation was 21.5% (inactive). The nuclei count in [2] was 80.3%; in [3] it was 103%. Further, the z-score is -0.53 in [4] (setting [13]), -0.624 in experiment [4] (setting [14]) and 1.27 in experiment [4] (setting [15]). For the same molecule, the values for the fluorescence slope in [6] and in experiment [8] were -0.392 (inactive) and 0.00432 (inactive), respectively. In experiment [7], the NADPH fluorescence slope was -3.6e-05 (inactive). In addition, in experiment [9], the call was inactive.

Consider `CCCCc1nc(NCCNC(=O)c2ccco2)c(C#N)c2c1CSC(C)(C)C2`, for which the cell count in experiment [1] came to 552. Moreover, the inhibition was -4.6% (inactive) in experiment [1]; -75.5% (inactive) in experiment [3]; 9.07% (inactive) in [5]; 3.31% (inactive) in [10]; 1.84% (inactive) in experiment [11]; 7.1% (inactive) in experiment [12]. In experiment [2], the inhibition of aggregation was -1% (inactive). Also, the nuclei count worked out at 95.2% in [2] and 122% in experiment [3]. Moreover, the z-score in [4] (setting [13]) is 0.34; in experiment [4] (setting [14]), -0.704; in [4] (setting [15]) it was 0.0149. Also, the fluorescence slope in experiment [6] is -0.478 (inactive); in experiment [8], 0.00431 (inactive). For the same molecule, in experiment [7], the NADPH fluorescence slope was -5.7e-05 (inactive). Also, the outcome in experiment [9] was inactive.

With `CCn1nc(NC(=O)c2cccnc2)c2cc3ccccc3nc21`, the cell count in [1] came to 522. Moreover, the inhibition is -0.4% (inactive) in experiment [1]; -29.4% (inactive) in experiment [3]; -6.48% (inactive) in experiment [5]; 3.52% (inactive) in experiment [10]; 10.7% (inactive) in [11]; -6.02% (inactive) in experiment [12]. Also, in experiment [2], the inhibition of aggregation is -3.3% (inactive). For the same molecule, the nuclei count in experiment [2] was 104%; in experiment [3] it was 133%. Further, the z-score is 0.0666 in experiment [4] (setting [13]), 1.36 in experiment [4] (setting [14]) and -0.336 in experiment [4] (setting [15]). The fluorescence slope was -0.423 (inactive) in experiment [6] and 0.00509 (inactive) in experiment [8]. The NADPH fluorescence slope in experiment [7] is -3.9e-05 (inactive). For the same molecule, the molecule was classed as inactive in [9].

Take `CCc1nc2sc3c(c2c(=O)o1)CCCC3`: the cell count in experiment [1] was 736. Also, the inhibition in experiment [1] is -8.2% (inactive); in [3] it was -32.9% (inactive); in experiment [5], -2.07% (inactive); in experiment [10] it was 8.78% (inactive); in experiment [11], 23% (inactive); in experiment [12], 35.5% (inactive). Moreover, in [2], the inhibition of aggregation was -11.4% (inactive). Moreover, the nuclei count in experiment [2] came to 104%; in experiment [3], 130%. Moreover, the z-score in experiment [4] (setting [13]) is -0.371; in experiment [4] (setting [14]), -1.28; in experiment [4] (setting [15]), 1.35. For the same molecule, the fluorescence slope was -0.413 (inactive) in experiment [6] and 0.00552 (inactive) in experiment [8]. For the same molecule, in experiment [7], the NADPH fluorescence slope is -5.4e-05 (inactive). The call in [9] was inactive.

As for `Cc1ccc(C(=O)/C=C/Nc2cccc(O)c2)cc1`, in experiment [1], the cell count came to 368. Also, the inhibition in experiment [1] was -4.7% (inactive); in [3] it was -0.2% (inactive); in [5], -8.59% (inactive); in [10] it was 37.3% (inactive); in experiment [11] it was 5.62% (inactive); in experiment [12], -32.3% (inactive). Besides, in experiment [2], the inhibition of aggregation was -12% (inactive). In addition, the figures for the nuclei count in experiment [2] and in experiment [3] were 106% and 115%, respectively. Further, the z-score in [4] (setting [13]) was -0.411; in experiment [4] (setting [14]) it was -0.594; in experiment [4] (setting [15]), 0.929. Also, the figures for the fluorescence slope in [6] and in experiment [8] were -0.467 (inactive) and 0.00389 (inactive), respectively. In addition, in experiment [7], the NADPH fluorescence slope was -0.000129 (inactive). The molecule was called inactive in [9].

In the case of `Cc1cc2c(c(=O)o1)C(Cc1ccccc1)C(C#N)=C(N)O2` (stereo not given), the cell count in experiment [1] came to 706. Besides, the inhibition is -3.3% (inactive) in experiment [1]; -45.5% (inactive) in [3]; 9.61% (inactive) in experiment [5]; 9.12% (inactive) in experiment [10]; 13.9% (inactive) in experiment [11]; 19% (inactive) in [12]. Also, the inhibition of aggregation in experiment [2] is -2.1% (inactive). In addition, the nuclei count in experiment [2] turned out to be 80.9%; in experiment [3], 126%. In addition, the z-score was -1.29 in experiment [4] (setting [13]), 0.225 in experiment [4] (setting [14]) and 1.32 in experiment [4] (setting [15]). Also, the fluorescence slope in experiment [6] was -0.44 (inactive); in experiment [8], 0.00523 (inactive). Besides, the NADPH fluorescence slope in experiment [7] was -4.7e-05 (inactive). For the same molecule, the outcome in experiment [9] was inactive.

For the molecule `Cc1ccc(/C=N/n2nnnc2N)o1`, the cell count in experiment [1] was determined as 674. Also, the inhibition in experiment [1] is -1.3% (inactive); in experiment [3], -8.1% (inactive); in experiment [5], 1.04% (inactive); in experiment [10], 5.51% (inactive); in [11] it was -2.49% (inactive); in experiment [12] it was 3.55% (inactive). The inhibition of aggregation in experiment [2] was 3.9% (inactive). In addition, the nuclei count was found to be 132% in experiment [2] and 133% in [3]. Moreover, the z-score in experiment [4] (setting [13]) is 0.152; in experiment [4] (setting [14]), -0.504; in experiment [4] (setting [15]), 0.0866. The fluorescence slope in [6] was -0.487 (inactive); in [8], 0.00641 (inactive). Moreover, the NADPH fluorescence slope in [7] is -2.1e-05 (inactive). For the same molecule, the molecule was called inactive in [9].

Turning to `CC(O)c1n(C)c(Cl)c[n+]1C` (stereo not given), the cell count in [1] stood at 674. Further, the inhibition in [1] was -10% (inactive); in experiment [3], -67.2% (inactive); in experiment [5], 18.6% (inactive); in experiment [10], -6.3% (inactive); in experiment [11], 17% (inactive); in experiment [12] it was 10.8% (inactive). For the same molecule, the inhibition of aggregation in experiment [2] is -4% (inactive). Moreover, the nuclei count worked out at 103% in experiment [2] and 134% in experiment [3]. The z-score in experiment [4] (setting [13]) was -2.1; in experiment [4] (setting [14]) it was -0.307; in experiment [4] (setting [15]) it was 2.29. For the same molecule, the fluorescence slope in experiment [6] is -0.454 (inactive); in experiment [8], 0.0053 (inactive). Also, the NADPH fluorescence slope in [7] was -4.6e-05 (inactive). For the same molecule, the call in experiment [9] was inactive.

As to `Cc1nc2sc(C#N)c(N)c2c2c1CCCC2`, the cell count in experiment [1] stood at 603. Moreover, the inhibition in experiment [1] was 0.2% (inactive); in experiment [3], 0.2% (inactive); in [5], 9.07% (inactive); in experiment [10] it was 3.68% (inactive); in [11], -2.92% (inactive); in experiment [12] it was -41.1% (inactive). Also, the inhibition of aggregation in [2] was -143% (inactive). Also, the figures for the nuclei count in experiment [2] and in [3] were 3.6% and 96.3%, respectively. Moreover, the z-score in experiment [4] (setting [13]) was -2.36; in experiment [4] (setting [14]), 2.17; in experiment [4] (setting [15]) it was -1.05. The figures for the fluorescence slope in experiment [6] and in experiment [8] were -0.0248 (active) and 0.00523 (inactive), respectively. In addition, the NADPH fluorescence slope in [7] is -1e-05 (inactive). Also, in experiment [9], the molecule was called inactive.
